Each structure is given as a SMILES string. Records with an inconclusive call do not appear. Active and inactive are the calls of the source. Unless noted, calls follow the shape of the dose curve; as a rule, active = well fitted curve in the direction sought with a large enough effect; inconclusive = small, poorly fitted or top-dose-only effect, or another doubt; inactive = no such curve, though single readings can be large; an effect the other way counts as inactive or inconclusive.

The source of these data is PubChem BioAssay (NCATS).

A short description of assay [1]: HepG2 viability counterscreen (readout 2: ATP content) against the NCATS DSHEA and TCM libraries (AID 1794840). Also: 0% is about no effect. The essentials: (§1)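 HepG2 cells, 1,000/well, attached ~4 h, then exposed ~24 h at 37C to substances. Protease activity read by fluorescence of 25 uM GF-AFC (Ex/Em 380/510 nm) after 30 min; ATP then by CellTiter-Glo luminescence.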
(Counterscreens check selectivity or assay interference.)

Assay [2] can be described thus: HepG2 viability counterscreen (readout 1: protease activity) against the NCATS DSHEA and TCM libraries (AID 1794841).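 Also: cells exposed to compounds for about 24 h before the protease read; 0% is about no effect.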 The essentials: as §1
The target of assay [3] is Glutathione peroxidase 1 (Homo sapiens) (UniProt P07203). As to the kind of experiment: Primary qHTS Assay for Inhibitors of Recombinant Selenoprotein Glutathione Peroxidase 1 (GPX1) (AID 1845191). Also: nearly all actives have a fitted effect of over 65% in size. Also: potency is read from the fitted curve at half-maximal effect. As to activity, negative = inhibition: % is scaled to controls: 0 for no effect and ±100 for the full control effect. The essentials: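 10 nM GPX1 + cpd, 30 min RT; start w/ 1 mM GSH, 0.5 mM cumene hydroperoxide, 0.5 mM NADPH, 100 nM GR, 0.01% BSA; buffer 50 mM Tris-HCl pH 7.5, 2 mM EDTA, 150 mM NaCl; Fl 340/450, 0 & 15 min.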

Assay [4] addresses Phospholipid hydroperoxide glutathione peroxidase GPX4 (Homo sapiens) (UniProt P36969). The assay is described as follows: Primary qHTS Assay for Inhibitors of Recombinant Selenoprotein Glutathione Peroxidase 4 (GPX4) (AID 1845192). Also: nearly all actives have a fitted effect of over 65% in size. Also: potency is read from the fitted curve at half-maximal effect. The gist of the method:
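NADPH consumption, followed by fluorescence at 340/450 nm between 0 and 15 min, reports GPX4 activity via coupled glutathione reductase (100 nM). Enzyme 200 nM was pre-exposed to compound 30 min; 0.5 mM cumene hydroperoxide and 1 mM GSH served as substrates.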
On the technique in general: In qHTS, concentration-response curves come from the screen itself.

In assay [5] the target is Cytochrome P450 2C19 (Homo sapiens) (UniProt P33261). As to the kind of experiment: qHTS for inhibitors of CYP2C19 against the NCATS DSHEA and TCM libraries (AID 1919974).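 Also: luminescence from luciferin released by CYP2C19 oxidation of a pro-luciferin substrate.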 Also: potency is read from the fitted curve at half-maximal effect. The gist of the method: (§2)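 Light output from converted D-luciferin reports remaining CYP activity. Compounds preincubate with enzyme and substrate for 15 min; NADPH regeneration (1x final) runs the reaction for 30-45 min.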

Assay [6] in a line: KB-3-1 P-gp reporter qHTS against the NCATS DSHEA and TCM libraries (AID 1919975). Also: 0% is about no effect. The essentials:
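Parental KB-3-1 cells, 500 cells/well, in DMEM with 10% FBS, exposed 72 h at 37 C to compounds in concentration-response. Viability read by CellTiter-Glo luminescence after 30 min at room temperature.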

Assay [7] concerns the target Cytochrome P450 1A2 (Homo sapiens) (UniProt P05177). The assay is described as follows: qHTS for inhibitors of CYPIA2 against the NCATS DSHEA and TCM libraries (AID 1919976).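 Also: light from luciferin formed by CYP1A2 from a pro-luciferin substrate; % is scaled to controls: 0 for no effect and ±100 for the full control effect.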 The essentials: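 In this quantitative HTS, inhibition of recombinant human CYP1A2 was measured as loss of luciferin-derived luminescence. Turnover ran 30-45 min at RT after NADPH regeneration solution was added.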

Assay [8] can be described thus: qHTS Counterscreen for compound interference against the NCATS DSHEA and TCM libraries (AID 1919978).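 Also: compounds preincubated with 1 µM D-luciferin or buffer before detection reagent; % of control where 0% means no effect.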 The following applies: firefly luciferase detection reagent interference, luminescence. The gist of the method: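 Firefly luciferase detection reagent was added after compounds (19.5 nM–39.8 uM final) had been incubated 15 min at room temperature with 1 uM D-luciferin or with 100 mM phosphate buffer alone. Luminescence was read after 30 min at room temperature.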

Assay [9] is described as follows: Dual reporter qHTS for agonist of Pregnane X Receptor (hPXR) against the NCATS DSHEA and TCM libraries: Fluorescence readout (AID 1920058). Also: 0% is about no effect. The gist of the method: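 Measures viability of the PXR reporter HepG2 line by protease-substrate fluorescence (405/540 nm), taken 1 h after CellTiter-Fluor addition. Substances are tested as concentration series over a ~24 h exposure, with rifampicin as agonist control.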

Assay [10] has as its target Nuclear receptor subfamily 1 group I member 2 (Homo sapiens) (UniProt O75469). The assay is described as follows: Dual reporter qHTS for antagonist of Pregnane X Receptor (hPXR) against the NCATS DSHEA and TCM libraries: Luminescence Readout (AID 1920060).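 Also: HepG2 cells carrying hPXR luciferase reporter stimulated with rifampicin at 2 µM; 0% is about no effect.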 The gist of the method:
(§3)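 hPXR-Luc HepG2 cells exposed 24 h at 37 C to compounds with 2 uM rifampicin in antagonist mode; luciferase luminescence measured by ONE-Glo, with CellTiter-Fluor viability read beforehand.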

Assay [11] in a line: Dual reporter qHTS for antagonist of Pregnane X Receptor (hPXR) against the NCATS DSHEA and TCM libraries: Fluorescence Readout (AID 1920061). Also: 0% is about no effect. The gist of the method:
as §3

Assay [12] deals with Cytochrome P450 3A4 (Homo sapiens) (UniProt P08684). The assay is described as follows: qHTS for inhibitors of CYP3A4 against the NCATS DSHEA and TCM libraries (AID 1919971).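 Also: % is scaled to controls: 0 for no effect and ±100 for the full control effect; inhibition lowers luminescence from luciferin made by CYP3A4.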 The essentials:
as §2

For assay [13], the target named is Cytochrome P450 2D6 (Homo sapiens) (UniProt P10635). As to the kind of experiment: qHTS for inhibitors of CYP2D6 against the NCATS DSHEA and TCM libraries (AID 1919972). Also: % is scaled to controls: 0 for no effect and ±100 for the full control effect. The gist of the method: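 Steps: enzyme plus luciferin substrate dispensed; test substances pinned; 15 min RT; 1x NADPH regenerating solution added, 30–45 min RT protected from light; detection reagent, 30 min RT; luminescence measured. Minus-enzyme wells as background.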

Assay [14] is described as follows: qHTS profiling for inhibitors of Plasmodium falciparum proliferation (AID 504749).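 Also: 0% = DMSO vehicle and full inhibition = artemisinin control; nearly all actives have a fitted effect of over 60% in size.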 The following applies: P. falciparum in erythrocytes, SYBR Green DNA, 72 h, at 28.7 µM (top of the series). The essentials: (§4)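 Three-day growth assay of blood-stage parasites in erythrocytes (0.3% parasitemia, 2.5% hematocrit) at 37 C, 5% CO2, quantified by SYBR Green DNA staining after overnight detergent lysis.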

Assay [15] has as its system 3D7. The assay is described as above. The following applies: P. falciparum in erythrocytes, SYBR Green DNA, 72 h; series mostly up to 28.7 µM. The gist of the method:
as §4

For assay [16], the target named is Luciferin 4-monooxygenase (Photinus pyralis) (UniProt P08659). As to the kind of experiment: Primary firefly luciferase (FLuc) qHTS assay for identification of artifact compounds. (AID 1845220).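 Also: plate controls were DMSO vehicle for no effect and no enzyme for full effect; nearly all actives have a fitted effect of over 60% in size.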 The settings on record: outcome: dose series up to 54.1 µM. The essentials:
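FLuc 10 nM; luciferin 10 uM; ATP 10 uM; Tris-acetate pH 7.6, Mg-acetate 10 mM; 15 min RT preincubation; 5 min reaction; luminescence.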

The nature of assay [17]: Primary fluorescence-based thiol-reactive (MSTI) qHTS assay for identification of artifact compounds. (AID 1845221).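 Also: thiol-reactive compounds lower the probe fluorescence signal; nearly all actives have a fitted effect of over 65% in size.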 The essentials:
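Thiol-reactive compounds detected by quenching of 4 uM MSTI fluorescence (525/598 nm) after 1 h room-temperature dark incubation in PBS pH 7.4, 2% DMSO. qHTS titration; percent inhibition Hill-fitted against Acetyl-MSTI/MSTI controls.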

The test system of assay [18] is Nanoluciferase (engineered Oplophorus gracilirostris luciferase). As to the kind of experiment: Primary Nanoluciferase (NLuc) qHTS assay for identification of artifact compounds. (AID 1845222).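 Also: NLuc secreted into diluted conditioned medium of S16 cells; 0% = DMSO and -100% = no enzyme.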 The essentials:
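NLuc from S16 cell medium (1:55) plus test compounds, 15 min, room temperature. Luminescence after Nano-Glo (1:100) addition, 5 min.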

Assay [19] is described as follows: Primary redox qHTS assay for identification of artifact compounds. (AID 1845223).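 Also: 0% = DMSO and 100% = reference compound.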 The essentials: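 Amplex Red (25 uM) and HRP (250 mU/mL) in HBSS, with compounds for 15 min, then 250 uM DTT for 30 min, room temperature, dark. Fluorescence 525/598 nm read; normalized to DMSO and 10 uM DA3003; Hill fit.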
Assay [20] can be described thus: qHTS drug screen for cell cycle checkpoint inhibitors in PARPi-resistant BRCA-mutant ovarian cancer cell lines. (AID 1963452; calls by dose curve). The settings on record: PEO1/OlaR viability, CellTiter-Glo luminescence, 96 h, stronger effect = lower value. The essentials:
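PEO1, PEO4 and PEO1/OlaR ovarian cancer cells, 600 per well, exposed 96 h at 37C to a dilution series. Viability read by CellTiter-Glo luminescence, normalized to DMSO and empty wells; activity summarized as Z-AUC.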

Cytochrome P450 2C19 (Homo sapiens), sequence (P33261 whole entry, looked up): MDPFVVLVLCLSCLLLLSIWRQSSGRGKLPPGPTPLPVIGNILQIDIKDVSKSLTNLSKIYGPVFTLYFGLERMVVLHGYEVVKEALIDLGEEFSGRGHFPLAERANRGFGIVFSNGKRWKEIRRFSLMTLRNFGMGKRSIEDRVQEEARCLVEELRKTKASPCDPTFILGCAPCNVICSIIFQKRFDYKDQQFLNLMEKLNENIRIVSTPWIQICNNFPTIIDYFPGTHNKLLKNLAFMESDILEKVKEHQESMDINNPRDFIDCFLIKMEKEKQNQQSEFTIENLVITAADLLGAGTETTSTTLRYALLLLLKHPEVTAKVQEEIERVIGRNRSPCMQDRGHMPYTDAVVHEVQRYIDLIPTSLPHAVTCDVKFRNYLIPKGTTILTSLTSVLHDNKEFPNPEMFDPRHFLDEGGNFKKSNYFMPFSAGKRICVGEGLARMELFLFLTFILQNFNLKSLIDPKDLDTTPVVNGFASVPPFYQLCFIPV
Nuclear receptor subfamily 1 group I member 2 (Homo sapiens), sequence (O75469 whole entry, looked up): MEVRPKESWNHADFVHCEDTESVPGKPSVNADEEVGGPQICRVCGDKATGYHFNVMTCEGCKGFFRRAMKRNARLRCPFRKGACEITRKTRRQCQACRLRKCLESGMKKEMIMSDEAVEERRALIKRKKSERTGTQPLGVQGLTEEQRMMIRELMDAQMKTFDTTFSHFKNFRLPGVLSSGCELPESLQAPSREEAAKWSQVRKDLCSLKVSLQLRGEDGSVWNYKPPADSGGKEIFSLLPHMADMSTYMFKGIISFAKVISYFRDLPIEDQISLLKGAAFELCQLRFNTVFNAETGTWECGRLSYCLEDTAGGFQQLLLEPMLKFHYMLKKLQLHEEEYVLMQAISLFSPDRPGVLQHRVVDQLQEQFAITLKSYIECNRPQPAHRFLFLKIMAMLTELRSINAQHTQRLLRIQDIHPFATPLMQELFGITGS
Glutathione peroxidase 1 (Homo sapiens), sequence (P07203 whole entry, looked up): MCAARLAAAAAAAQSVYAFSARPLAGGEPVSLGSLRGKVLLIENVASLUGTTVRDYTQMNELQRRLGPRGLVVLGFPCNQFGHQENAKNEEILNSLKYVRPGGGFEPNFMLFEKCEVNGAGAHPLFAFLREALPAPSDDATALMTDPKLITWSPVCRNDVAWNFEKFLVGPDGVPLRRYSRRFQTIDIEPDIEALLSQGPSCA
Cytochrome P450 1A2 (Homo sapiens), sequence (P05177 whole entry, looked up): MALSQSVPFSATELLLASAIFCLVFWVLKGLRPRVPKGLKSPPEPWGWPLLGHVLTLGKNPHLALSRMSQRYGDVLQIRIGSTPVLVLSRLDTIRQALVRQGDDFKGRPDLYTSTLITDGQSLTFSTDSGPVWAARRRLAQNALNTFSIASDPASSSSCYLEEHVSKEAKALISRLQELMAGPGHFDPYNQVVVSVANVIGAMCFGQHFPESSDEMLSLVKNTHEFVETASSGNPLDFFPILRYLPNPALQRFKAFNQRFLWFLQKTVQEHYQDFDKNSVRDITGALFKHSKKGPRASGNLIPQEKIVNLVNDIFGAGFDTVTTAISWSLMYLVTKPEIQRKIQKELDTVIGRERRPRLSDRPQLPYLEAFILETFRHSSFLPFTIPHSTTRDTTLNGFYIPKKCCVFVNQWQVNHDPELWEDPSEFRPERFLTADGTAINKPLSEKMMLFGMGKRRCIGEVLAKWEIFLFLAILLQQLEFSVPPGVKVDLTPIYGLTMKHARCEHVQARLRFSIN
Phospholipid hydroperoxide glutathione peroxidase GPX4 (Homo sapiens), sequence (P36969 whole entry, looked up): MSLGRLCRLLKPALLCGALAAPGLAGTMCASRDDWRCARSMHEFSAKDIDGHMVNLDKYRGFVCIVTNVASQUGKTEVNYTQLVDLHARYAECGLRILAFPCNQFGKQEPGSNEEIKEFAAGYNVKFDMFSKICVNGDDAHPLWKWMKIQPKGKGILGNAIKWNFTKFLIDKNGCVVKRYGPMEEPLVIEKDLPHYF
Cytochrome P450 2D6 (Homo sapiens), sequence (P10635 whole entry, looked up): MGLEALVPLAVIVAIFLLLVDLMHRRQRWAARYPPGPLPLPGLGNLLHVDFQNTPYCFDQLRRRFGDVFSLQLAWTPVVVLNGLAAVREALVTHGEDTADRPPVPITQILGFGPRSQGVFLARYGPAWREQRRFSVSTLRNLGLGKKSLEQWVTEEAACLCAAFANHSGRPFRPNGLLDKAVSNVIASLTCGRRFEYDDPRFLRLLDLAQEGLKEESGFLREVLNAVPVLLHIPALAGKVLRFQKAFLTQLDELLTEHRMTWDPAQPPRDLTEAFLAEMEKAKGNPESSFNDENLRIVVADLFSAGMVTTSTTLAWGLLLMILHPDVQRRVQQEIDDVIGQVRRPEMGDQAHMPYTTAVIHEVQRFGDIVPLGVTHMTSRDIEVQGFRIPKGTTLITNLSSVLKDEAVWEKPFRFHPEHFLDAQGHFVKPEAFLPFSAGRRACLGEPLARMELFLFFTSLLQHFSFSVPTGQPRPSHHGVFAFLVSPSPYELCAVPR
Cytochrome P450 3A4 (Homo sapiens), sequence (P08684 whole entry, looked up): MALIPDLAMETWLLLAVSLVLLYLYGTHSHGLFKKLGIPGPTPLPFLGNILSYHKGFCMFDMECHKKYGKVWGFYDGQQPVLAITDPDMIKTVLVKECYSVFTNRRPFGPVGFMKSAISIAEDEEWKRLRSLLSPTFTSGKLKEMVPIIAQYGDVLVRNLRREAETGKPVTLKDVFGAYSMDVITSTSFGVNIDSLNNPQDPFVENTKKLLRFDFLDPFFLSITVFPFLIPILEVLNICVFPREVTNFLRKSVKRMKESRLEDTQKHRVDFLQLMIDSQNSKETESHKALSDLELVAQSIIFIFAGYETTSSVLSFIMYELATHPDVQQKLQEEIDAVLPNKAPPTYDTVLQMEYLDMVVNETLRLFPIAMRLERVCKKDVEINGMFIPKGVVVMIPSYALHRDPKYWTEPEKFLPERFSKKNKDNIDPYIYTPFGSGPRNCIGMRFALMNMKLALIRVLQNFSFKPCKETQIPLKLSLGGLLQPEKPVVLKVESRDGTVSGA

`C=C1CC[C@H](O)C/C1=C\C=C1/CCC[C@]2(C)[C@@H]([C@H](C)CCCC(C)C)CC[C@@H]12`: the molecule was called inactive in assay [1], in assay [2], in assay [6], in assay [9], in [10] and in [11]. In addition, the Potency entry in assay [3], in assay [4] and in assay [7] was “inactive” throughout. In assay [5], the Potency is 25.1 µM (active). Further, the max response in assay [8] was 0.0382% (inactive).

As for `CC1=C(/C=C/C(C)=C/C=C/C(C)=C/C=C/C=C(C)/C=C/C=C(C)/C=C/C2=C(C)C[C@@H](O)CC2(C)C)C(C)(C)C[C@H](O)C1`, the Potency result in assay [3] and in [4] was “inactive” throughout.

`C[C@H](CCC(=O)O)[C@H]1CC[C@H]2[C@@H]3[C@H](O)C[C@@H]4C[C@H](O)CC[C@]4(C)[C@H]3C[C@H](O)[C@]12C`: the Potency result in assay [3] and in assay [4] was “inactive” in each case.

Take `O=C(O)/C=C/c1ccccc1`: the result in assay [1], in [2], in assay [12], in assay [13], in assay [6] and in assay [9] was inactive. The outcome in [10] and in assay [11] was inactive. Moreover, the Potency entry in assay [3], in [4], in assay [5], in assay [7] and in assay [15] was “inactive” each time. The max response in assay [8] was -1.31% (inactive). The activity, negative = inhibition in assay [14] (parasite line A) was -6.43% (inactive); in [14] (parasite line B) it was 4.85% (inactive).

As for `OC[C@@H](O)C(O)[C@H](O)CO`, the Potency entry in [3] and in [4] was “inactive” each time.

With `C[C@@H]1O[C@@H]1P(=O)(O)O`, the Potency in [3] was 11.1 µM (active).

As to `Cc1c(O)c(=O)ccn1C`, the Potency result in [3] and in assay [4] was “inactive” throughout.

Turning to `NC[C@@H]1CC[C@@H](N)[C@@H](O[C@H]2[C@H](O)[C@@H](O[C@H]3O[C@H](CO)[C@@H](O)[C@H](N)[C@H]3O)[C@H](N)C[C@@H]2N)O1`, in assay [3], the Potency entry is “inactive”.

Consider `CCC(Oc1ccccc1)C(=O)N[C@@H]1C(=O)N2[C@@H]1SC(C)(C)[C@@H]2C(=O)O` (some centres not stated), for which the Potency entry in assay [3] is “inactive”. Also, the Potency in assay [4] was 31.6 µM (active).

`CC(C)=CCC/C(C)=C/C=C/C(C)=C/C=C/C(C)=C/C=C/C=C(C)/C=C/C=C(C)/C=C/C=C(\C)CCC=C(C)C`: the outcome in [1], in [2], in assay [12], in [13], in assay [6] and in assay [9] was inactive. The molecule was called inactive in assay [10] and in assay [11]. In addition, the Potency entry in assay [3], in assay [4], in assay [5] and in assay [7] was “inactive” throughout. For the same molecule, in [8], the max response is 0.511% (inactive). The activity, negative = inhibition in [14] (parasite line A) was -19% (inactive); in assay [14] (parasite line B), -16% (inactive).

With `C[N@+]12CCCC[C@@H]1CCC(=C(c1cccs1)c1cccs1)C2`, the Potency entry in assay [3] and in [4] was “inactive” in each case.

On to `CO[C@H]1C[C@@H]2CC[C@@H](C)[C@@](O)(O2)C(=O)C(=O)N2CCCC[C@H]2C(=O)O[C@H]([C@H](C)C[C@@H]2CC[C@@H](OC(=O)C(C)(CO)CO)[C@H](OC)C2)CC(=O)[C@H](C)/C=C(\C)[C@@H](O)[C@@H](OC)C(=O)[C@H](C)C[C@H](C)/C=C/C=C/C=C/1C`, for which the Potency entry in [3], in [4] and in assay [15] was “inactive” throughout. In addition, the molecule was classed as inactive in [16], in assay [17], in assay [18] and in assay [19]. The figures for the Z-AUC in assay [20], in assay [20] (measured here: PEO1 parental Z-AUC) and in assay [20] (measured here: PEO4 Z-AUC) were -1.22 (inactive), -1.04 and -0.64, respectively. In addition, the activity, negative = inhibition in assay [14] (parasite line A) is 5.02% (inactive); in assay [14] (parasite line B) it was 6.39% (inactive).

With `CC(C)C[C@H](NC(=O)[C@@H](COC(C)(C)C)NC(=O)[C@H](Cc1ccc(O)cc1)NC(=O)[C@H](CO)NC(=O)[C@H](Cc1c[nH]c2ccccc12)NC(=O)[C@H](Cc1cnc[nH]1)NC(=O)[C@@H]1CCC(=O)N1)C(=O)N[C@@H](CCCN=C(N)N)C(=O)N1CCC[C@H]1C(=O)NNC(N)=O`, the Potency entry in [3] and in assay [4] was “inactive” throughout.

Take `CO[C@@]1(NC(=O)C2SC(=C(C(N)=O)C(=O)O)S2)C(=O)N2C(C(=O)O)=C(CSc3nnnn3C)CS[C@@H]21` (some centres not stated): the Potency in assay [3] is 10.1 µM (active); in assay [4], 17.8 µM (active).
